Only some compounds are listed: those with a hit (about 10% of all), similar ones and a draw of the others.
CtBP-E1A blk: CtBP/E1A binding inhibition | AlphaScreen GST-E1A/His-CtBP binding, 1536-well; active compounds read low | activity change, % (no concentration beside the values) | hit rate 0.49% among 340,000 | AID 651724; in the data active = activity change below about -65%; inconclusive = mostly about -30% to -63%
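GST-E1A and His-tagged CtBP (125 nM each as 5X stock) were preincubated with pin-transferred compound for 2 h at 37 °C in the dark, then glutathione donor and nickel acceptor beads were added for 1 h before AlphaScreen reading.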
HP1b chromo inh: blocks HP1-beta chromodomain binding to methylated histone tails | P83916 | AlphaScreen HP1-beta / biotin-H3K9me3 peptide binding | Potency, µM (highest dose often 114 µM), hits mostly inhibitors | hit rate 0.56% among 390,000; also: nearly all actives have a fitted effect of over 70% in size
Target sequence (P83916 whole entry, looked up): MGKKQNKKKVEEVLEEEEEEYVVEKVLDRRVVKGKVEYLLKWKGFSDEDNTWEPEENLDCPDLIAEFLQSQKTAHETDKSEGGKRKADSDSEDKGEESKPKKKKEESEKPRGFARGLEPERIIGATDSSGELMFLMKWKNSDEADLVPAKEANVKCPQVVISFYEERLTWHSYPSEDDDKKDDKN
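HP1-beta protein (50 nM final) preincubated 30 min at room temperature with biotinylated H3(1-18)K9me3 peptide (50 nM) in PBS pH 7.4, 0.01% Tween-20, then compound added for 30 min. AlphaScreen streptavidin donor/nickel chelate acceptor beads (10 ug/mL final), 30 min dark, luminescence read.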
Six1-Eya2 inh: inhibitors of human Six1/Eya2 interaction; Q15475+O00167; hit rate 0.56% among 360,000; AlphaScreen GST-Six1/His-Eya2 binding, biochemical; active compounds read low; activity change, % (test concentration not listed); in the data active = activity change below about -65%; inconclusive = mostly about -30% to -63%
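Compounds are tested against tagged Six1 and Eya2 proteins bridged by glutathione donor and nickel acceptor beads; after a one-hour incubation at 37 °C without light, AlphaScreen emission is recorded.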
G9a inh: blocks human histone lysine methyltransferase G9a; Q96KQ7; G9a H3K9 monomethylation, AlphaScreen, 2 h; Potency, µM (doses to about 102 µM), actives largely listed as inhibitors; hit rate 8.8% among 350,000; AID 504332; also: nearly all actives have a fitted effect of over 75% in size
Target sequence (Q96KQ7 913-1193 limits assumed): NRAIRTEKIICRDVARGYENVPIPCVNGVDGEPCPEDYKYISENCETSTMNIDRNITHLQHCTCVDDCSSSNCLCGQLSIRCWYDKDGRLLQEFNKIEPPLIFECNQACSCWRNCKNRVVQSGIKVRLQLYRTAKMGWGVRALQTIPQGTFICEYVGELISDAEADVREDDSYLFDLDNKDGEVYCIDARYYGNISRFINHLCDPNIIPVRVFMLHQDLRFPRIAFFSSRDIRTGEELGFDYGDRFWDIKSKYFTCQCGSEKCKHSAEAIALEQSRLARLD
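G9a (20 nM) was preincubated 15 min with compound, then reacted 2 h at room temperature with 500 nM biotin-H3K9 peptide and 20 µM SAM. Monomethyl-H3K9 detected by AlphaScreen using anti-H3K9me1 antibody.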
JMJD2A Tudor: inhibitors of human JMJD2A Tudor domain | AlphaScreen JMJD2A-Tudor / H3K4me3 peptide binding | Potency, µM (highest dose often 114 µM), actives largely listed as inhibitors | O75164 | hit rate 4.4% among 390,000; also: nearly all actives have a fitted effect of over 50% in size
BAZ2B inh: blocks human BAZ2B. AlphaScreen BAZ2B-H3K14Ac peptide displacement. hit rate 4.4% among 360,000. Potency, µM (highest dose often 114 µM), usual class: inhibitors. AID 504333; also: nearly all actives have a fitted effect of over 60% in size
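Protein-peptide AlphaScreen: BAZ2B 50 nM, b-H3K14Ac 50 nM, 1x PBS pH 7.4 + 0.01% Tween-20. Preincubation 30 min RT; cpd 30 min RT (top 110 uM); beads 20 min RT, light-protected.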
Each line names hits and unclear results; the compound was inactive in the other large screens. Unless noted, calls follow the shape of the dose curve; as a rule, active = well fitted inhibition curve with a large enough effect; inconclusive = small, poorly fitted or top-dose-only effect; inactive = no such curve, though single readings can be large or run the other way.

O=C(NCC(c1cccs1)N1CCOCC1)c1cc2ccccc2oc1=O (stereo not given)	none (no result: G9a inh, BAZ2B inh)
COc1ccc(/C=N/NC(=O)CN2CCSCC2)cc1C	HP1b chromo inh inconclusive, G9a inh inconclusive, JMJD2A Tudor 3.55µM, BAZ2B inh 50.1µM
COc1cc(C(=O)Nc2cc(S(=O)(=O)N3CCOCC3)ccc2N2CCOCC2)ccc1OC(F)F	none (no result: CtBP-E1A blk, G9a inh, BAZ2B inh)
Cc1ccc(C2=NN(C(=O)c3ccccc3F)C(c3ccccc3F)C2)cc1 (stereo not given)	G9a inh 16µM
Cc1cccc(NC(=O)Cn2c(=O)n(CC3CCC(C(=O)NCCc4ccccc4)CC3)c(=O)c3ccccc32)c1 (stereo not given)	none (no result: CtBP-E1A blk, Six1-Eya2 inh)
Cc1cccnc1N(C(=O)Nc1cccc(Cl)c1)C1=NCC(C)(C)S1	G9a inh inconclusive
O=C(NNS(=O)(=O)c1ccc(Cl)cc1)c1cccs1	BAZ2B inh inconclusive
CCn1c(=O)c(=O)[nH]c2cc(C(=O)NC3CCCC3)ccc21	JMJD2A Tudor 13µM
COc1ccccc1CNc1nc2c(S(=O)(=O)c3ccccc3)nnn2c2ccc(Cl)cc12	none (no result: CtBP-E1A blk, Six1-Eya2 inh)
Fc1ccc(/C=N/Nc2nn[nH]n2)cc1	BAZ2B inh inconclusive (no result: CtBP-E1A blk)
Cc1ccc(S(=O)(=O)N2CCN(S(=O)(=O)c3ccccc3)C2c2ccc(N(C)C)cc2)cc1 (stereo not given)	G9a inh 8.9µM, JMJD2A Tudor inconclusive, BAZ2B inh inconclusive
CN(C)C(=O)CSc1cccc2cccnc12	CtBP-E1A blk -94, Six1-Eya2 inh -91, G9a inh inconclusive
CCN1C(=O)C(CC(=O)Nc2ccc(OC)cc2)N(CCN2CCOCC2)C1=S (stereo not given)	none
COc1cc(/C=C2\C(=N)N3N=C(C)SC3=NC2=O)cc(Cl)c1OCCOc1ccc(NC(C)=O)cc1	BAZ2B inh 79µM
CC(=O)Nc1ccc2c(c1)C(=Nc1ccc(C)cc1)c1ccccc1-2	Six1-Eya2 inh inconclusive (no result: G9a inh, BAZ2B inh)
Cn1c(SCC(=O)O)nc2sc3c(c2c1=O)CCC3	none (no result: CtBP-E1A blk)
O=C(c1noc2c1CCCC2)N1CCN(c2ccc(F)cc2)CC1	none
O=C(c1ccco1)N1CCC(c2nc3c(nnn3Cc3ccc(F)cc3)c(=O)[nH]2)CC1	none
O=C1NC[C@@H](CCCCN2CCN(CC3CCCCC3)C(=O)C2=O)N(CCC2CCCCC2)C1=O	none (no result: HP1b chromo inh, G9a inh, JMJD2A Tudor, BAZ2B inh)
O=C(NC1CCCC1)C(C1CC1)n1c(-c2ccccn2)nc2ccccc21 (stereo not given)	none (no result: HP1b chromo inh, G9a inh, JMJD2A Tudor, BAZ2B inh)
CCNc1ccccc(C(=O)/C=C/c2ccc3c(c2)OCO3)c1=O	HP1b chromo inh inconclusive, G9a inh 5µM, JMJD2A Tudor 56µM, BAZ2B inh 45µM
COc1ccc(OCc2nc(N)nc(Nc3ccccc3)n2)cc1	G9a inh inconclusive
COc1ccc(/C=N/N=C2/NC(=O)C(CC(=O)O)S2)cc1OCc1ccccc1Cl (stereo not given)	JMJD2A Tudor inconclusive, BAZ2B inh 50µM
COc1ccc(CC(=O)OC(C)C(=O)NC2CCCCC2C)cc1 (stereo not given)	none
CCc1nnc(NC(=O)c2cc(-c3ccc(C)o3)nc3ccccc23)s1	CtBP-E1A blk inconclusive, G9a inh inconclusive, JMJD2A Tudor 89.1µM
COc1ccc(OCC(=O)OCCNC(=O)c2cccnc2)cc1	G9a inh 32µM, JMJD2A Tudor 50µM, BAZ2B inh inconclusive
Cc1onc(-c2cccc(Cl)c2Cl)c1C(=O)O/N=C(\N)c1ccc([N+](=O)[O-])o1	G9a inh 35µM, JMJD2A Tudor inconclusive, BAZ2B inh inconclusive
CN1CCc2c(sc(/N=C/c3c[nH]c4ccccc34)c2C(N)=O)C1	G9a inh 45µM, JMJD2A Tudor inconclusive
Cc1ccc(NCc2n[nH]c(=S)n2Cc2ccccc2)cc1Cl	G9a inh 17.8µM, JMJD2A Tudor inconclusive, BAZ2B inh inconclusive
Brc1ccc(C=Nc2ccc(Nc3ccccc3)cc2)s1	HP1b chromo inh inconclusive, Six1-Eya2 inh inconclusive, G9a inh 8.9µM, JMJD2A Tudor 28µM, BAZ2B inh 40µM
Cc1ccc(S(=O)(=O)N2Cc3ccccc3CC2C(=O)Nc2ccc3c(c2)OCO3)cc1 (stereo not given)	HP1b chromo inh inconclusive, G9a inh inconclusive, JMJD2A Tudor 79µM, BAZ2B inh inconclusive
CC(=O)N1CCN(C(=O)c2ccc(-c3cccc(C(F)(F)F)c3)o2)CC1	G9a inh 50µM
COc1ccc(CNc2ncnc3nc[nH]c23)cc1OC	none (no result: CtBP-E1A blk, Six1-Eya2 inh, G9a inh, BAZ2B inh)

High-throughput results from PubChem.
